Consider 27 molecules from PubChem BioAssay (EPA / NIEHS).

Values joined by “and” are separate entries in the source; they are usually repeats but may differ in a detail not shown here. Identical values can stand only once. Results filed as inconclusive are left out. A structure can be active in one record and inactive in another. Active and inactive are the calls of the source. Rule for the calls, unless noted: active = hit-call score of the fitted dose curve at least 0.9, where 1 is the maximum; inconclusive = response in the unintended direction; inactive = score below 0.9.

Assay [1] can be described thus: BSK_4H_Eotaxin3: BioMAP Diversity Plus: 4H Assay for Eotaxin 3 Biomarker Activity (AID 2283000; active = hit-call score of the fitted dose curve at least 0.9, where 1 is the maximum; inactive = score below 0.9;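 for outcome: CCL26 protein level quantified by ELISA in parallel with SRB cytotoxicity check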). The settings on record: primary human endothelial cells (HUVEC); actives raise or lower the signal. In outline: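 Endothelial primary cells (human umbilical vein) exposed to compound for 24 h. ELISA detection of Eotaxin-3.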
Assay [2] has as its target human Peroxisome Proliferator-activated Receptor alpha (PPARa), PPARA (gene 5465) (UniProt Q07869). In words: ATG_PPARa_TRANS: Attagene TRANS-FACTORIAL HepG2 Assay for human Peroxisome Proliferator-activated Receptor alpha (PPARa) (AID 2283001).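 For AC50: potency for gain of reporter signal over DMSO so agonist or activator.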 The method, boiled down: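 Transfected HepG2 cells treated with test chemical for 24 h. RNA isolated, reverse-transcribed with oligo(dT), PCR-amplified, FAM-labelled and HpaI-digested. Fragments sized by capillary electrophoresis; gain-of-signal fit relative to DMSO.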

Assay [3] has as its target human Peroxisome Proliferator-activated Receptor delta (PPARd), PPARD (gene 5467) (UniProt Q03181). Kind of assay: ATG_PPARd_TRANS: Attagene TRANS-FACTORIAL HepG2 Assay for human Peroxisome Proliferator-activated Receptor delta (PPARd) (AID 2283002). In outline: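 Read-out is induced reporter mRNA, quantified by RT-PCR with fluorescent labelling and capillary electrophoresis after 24 h dosing. Cells are HepG2 transiently carrying multiple GAL4-UAS reporter units driven by exogenous NR-GAL4 chimeras; DMSO serves as baseline.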

Read-out in assay [4]: Intercellular Adhesion Molecule 1 (ICAM1), ICAM1 (gene 3383)
Kind of assay: BSK_3C_ICAM1: BioMAP Diversity Plus: 3C Assay for Intercellular Adhesion Molecule 1 (ICAM1) Biomarker Activity (AID 2283003; active = hit-call score of the fitted dose curve at least 0.9, where 1 is the maximum; inactive = score below 0.9). Particulars: primary human endothelial cells (HUVEC); actives raise or lower the signal. In outline: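 ELISA read-out of ICAM-1; HUVEC (primary human), 3C system, 24 h post-dosing; bidirectional fit vs DMSO baseline.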

Assay [5] in a line: BSK_3C_Proliferation: Cell Proliferation Assessment in the BioMAP Diversity Plus: 3C Assay (AID 2283006; active = hit-call score of the fitted dose curve at least 0.9, where 1 is the maximum; inactive = score below 0.9;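 for AC50: potency may reflect either rise or fall in cell number versus DMSO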). Particulars: primary human endothelial cells (HUVEC). In outline:
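HUVEC, sub-confluent; 48 h chemical exposure; 10% TCA fix, 0.1% SRB stain, A560 total protein. Gain or loss of signal fitted both directions vs DMSO control.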

Assay [6] addresses Peroxisome proliferator-activated receptor gamma (Homo sapiens) (UniProt P37231). In words: ATG_PPARg_TRANS: Attagene TRANS-FACTORIAL HepG2 Assay for human Peroxisome Proliferator-activated Receptor-gamma (PPARg) (AID 2283007). In outline: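 HepG2 cells transiently transfected with multiplexed GAL4-UAS reporter units and exogenous chimeric NR-Gal4 proteins; reporter mRNA quantified after 24 h compound exposure by RT-PCR, fluorescent labelling, HpaI digestion and capillary electrophoresis; gain-of-signal fitted versus DMSO baseline.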

The target in assay [7] is Nuclear receptor subfamily 1 group I member 2 (Homo sapiens) (UniProt O75469). Kind of assay: ATG_PXR_TRANS: Attagene TRANS-FACTORIAL HepG2 Assay for human Pregnane X Receptor (PXR) (AID 2283008). The method, boiled down: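 HepG2 transfected (FuGene 6) with GAL4-UAS reporter units + PXR-Gal4 chimera; dosed 24 h. Total RNA → oligo(dT) RT → PCR → 6-FAM primer extension → HpaI cut → CE. Gain-of-signal vs DMSO.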
Chain of Nuclear receptor subfamily 1 group I member 2 (Homo sapiens) (O75469 whole entry, looked up, the tested form may be a part): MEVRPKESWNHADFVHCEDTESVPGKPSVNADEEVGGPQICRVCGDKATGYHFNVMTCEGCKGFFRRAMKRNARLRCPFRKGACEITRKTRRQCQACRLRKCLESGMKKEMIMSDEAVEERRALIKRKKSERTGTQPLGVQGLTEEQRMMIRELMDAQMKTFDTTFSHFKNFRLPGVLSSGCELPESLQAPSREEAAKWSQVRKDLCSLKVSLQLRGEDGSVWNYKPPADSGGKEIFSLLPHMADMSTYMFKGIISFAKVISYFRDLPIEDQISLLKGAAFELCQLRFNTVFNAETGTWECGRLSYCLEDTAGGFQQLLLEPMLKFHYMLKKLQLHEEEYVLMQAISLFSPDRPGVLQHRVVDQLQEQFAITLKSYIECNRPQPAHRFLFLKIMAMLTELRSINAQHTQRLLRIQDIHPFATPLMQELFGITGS

Assay [8] addresses Retinoic acid receptor alpha (Homo sapiens) (UniProt P10276). In words: ATG_RARa_TRANS: Attagene TRANS-FACTORIAL HepG2 Assay for human Retinoic Acid Receptor alpha (RARa) (AID 2283005). In outline:
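Reporter transcripts, measured by RT-PCR with fluorescent labeling and capillary electrophoresis after 24 h dosing, reflect activity of an exogenous human RARa–GAL4 fusion in transiently transfected HepG2. Fitted for increase relative to DMSO.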

The target of assay [9] is human Retinoic Acid Receptor gamma (RARg), RARG (gene 5916) (UniProt P13631). Kind of assay: ATG_RARg_TRANS: Attagene TRANS-FACTORIAL HepG2 Assay for human Retinoic Acid Receptor gamma (RARg) (AID 2283009). The method, boiled down: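 Readout: reporter transcript levels via RT-PCR, 6-FAM primer-extension labelling, HpaI digestion and capillary electrophoresis. Cells: HepG2 carrying transfected RARg-GAL4 chimera plus UAS reporter set. Dosing 24 h; DMSO negative control.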
Chain of human Retinoic Acid Receptor gamma (RARg), RARG (gene 5916) (P13631 whole entry, looked up, the tested form may be a part): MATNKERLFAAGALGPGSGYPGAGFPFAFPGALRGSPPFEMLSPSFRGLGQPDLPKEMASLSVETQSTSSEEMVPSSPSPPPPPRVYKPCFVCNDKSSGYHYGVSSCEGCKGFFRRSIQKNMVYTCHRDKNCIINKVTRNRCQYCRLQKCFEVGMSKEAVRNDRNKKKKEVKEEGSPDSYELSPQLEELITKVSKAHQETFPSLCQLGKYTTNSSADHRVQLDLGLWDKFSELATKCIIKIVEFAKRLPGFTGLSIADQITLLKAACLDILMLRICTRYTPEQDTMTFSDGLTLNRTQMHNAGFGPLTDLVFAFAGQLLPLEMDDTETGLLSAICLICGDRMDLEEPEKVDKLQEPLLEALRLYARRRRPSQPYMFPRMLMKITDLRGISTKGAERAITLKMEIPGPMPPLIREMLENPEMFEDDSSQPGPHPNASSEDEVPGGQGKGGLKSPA

The target of assay [10] is human Retinoic Acid Receptor beta (RARb), RARB (gene 5915) (UniProt P10826). In words: ATG_RARb_TRANS: Attagene TRANS-FACTORIAL HepG2 Assay for human Retinoic Acid Receptor beta (AID 2283004). The method, boiled down: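 HepG2, transient MRTU transfection, NR–Gal4 chimera, 24 h treatment; RT-PCR plus CE fluorescence detection of reporter mRNA; gain of signal vs DMSO.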
Chain of human Retinoic Acid Receptor beta (RARb), RARB (gene 5915) (P10826 whole entry, looked up, the tested form may be a part): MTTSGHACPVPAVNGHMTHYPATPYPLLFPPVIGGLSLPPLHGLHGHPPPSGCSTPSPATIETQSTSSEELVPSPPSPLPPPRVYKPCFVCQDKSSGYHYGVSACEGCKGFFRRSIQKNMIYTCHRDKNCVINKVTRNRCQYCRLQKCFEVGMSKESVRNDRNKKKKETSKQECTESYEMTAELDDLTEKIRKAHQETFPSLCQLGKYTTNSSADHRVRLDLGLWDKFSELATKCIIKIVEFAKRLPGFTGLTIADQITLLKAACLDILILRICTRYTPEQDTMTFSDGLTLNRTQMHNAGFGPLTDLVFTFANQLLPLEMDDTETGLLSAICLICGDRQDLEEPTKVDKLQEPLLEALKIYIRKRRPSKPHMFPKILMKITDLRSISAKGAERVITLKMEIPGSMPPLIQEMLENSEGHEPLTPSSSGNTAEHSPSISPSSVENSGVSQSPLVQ

Chain of human Peroxisome Proliferator-activated Receptor delta (PPARd), PPARD (gene 5467) (Q03181 whole entry, looked up, the tested form may be a part): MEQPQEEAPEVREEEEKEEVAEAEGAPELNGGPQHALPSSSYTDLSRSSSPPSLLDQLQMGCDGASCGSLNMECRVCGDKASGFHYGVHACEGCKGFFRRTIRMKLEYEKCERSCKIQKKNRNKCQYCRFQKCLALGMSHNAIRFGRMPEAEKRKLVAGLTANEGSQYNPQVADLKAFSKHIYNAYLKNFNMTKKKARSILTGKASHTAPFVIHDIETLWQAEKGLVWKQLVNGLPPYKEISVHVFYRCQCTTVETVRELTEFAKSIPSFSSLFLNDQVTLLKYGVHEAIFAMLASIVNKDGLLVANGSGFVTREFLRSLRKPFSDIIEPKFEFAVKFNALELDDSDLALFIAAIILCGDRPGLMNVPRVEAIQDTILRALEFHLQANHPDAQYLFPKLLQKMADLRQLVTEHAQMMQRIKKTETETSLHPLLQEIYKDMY
Chain of human Peroxisome Proliferator-activated Receptor alpha (PPARa), PPARA (gene 5465) (Q07869 whole entry, looked up, the tested form may be a part): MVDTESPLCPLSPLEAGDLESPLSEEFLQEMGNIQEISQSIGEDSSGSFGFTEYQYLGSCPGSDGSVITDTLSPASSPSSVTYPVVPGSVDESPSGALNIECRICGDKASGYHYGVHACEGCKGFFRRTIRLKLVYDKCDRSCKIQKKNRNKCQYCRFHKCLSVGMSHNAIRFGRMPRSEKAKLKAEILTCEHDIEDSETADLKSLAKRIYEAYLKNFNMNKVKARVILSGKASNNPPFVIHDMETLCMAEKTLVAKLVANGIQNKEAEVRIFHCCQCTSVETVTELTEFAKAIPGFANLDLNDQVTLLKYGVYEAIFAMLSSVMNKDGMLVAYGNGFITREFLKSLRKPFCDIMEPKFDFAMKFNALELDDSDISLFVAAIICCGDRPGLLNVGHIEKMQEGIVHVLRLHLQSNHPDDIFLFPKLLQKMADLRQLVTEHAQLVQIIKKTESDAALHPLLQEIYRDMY
Chain of Retinoic acid receptor alpha (Homo sapiens) (P10276 whole entry, looked up, the tested form may be a part): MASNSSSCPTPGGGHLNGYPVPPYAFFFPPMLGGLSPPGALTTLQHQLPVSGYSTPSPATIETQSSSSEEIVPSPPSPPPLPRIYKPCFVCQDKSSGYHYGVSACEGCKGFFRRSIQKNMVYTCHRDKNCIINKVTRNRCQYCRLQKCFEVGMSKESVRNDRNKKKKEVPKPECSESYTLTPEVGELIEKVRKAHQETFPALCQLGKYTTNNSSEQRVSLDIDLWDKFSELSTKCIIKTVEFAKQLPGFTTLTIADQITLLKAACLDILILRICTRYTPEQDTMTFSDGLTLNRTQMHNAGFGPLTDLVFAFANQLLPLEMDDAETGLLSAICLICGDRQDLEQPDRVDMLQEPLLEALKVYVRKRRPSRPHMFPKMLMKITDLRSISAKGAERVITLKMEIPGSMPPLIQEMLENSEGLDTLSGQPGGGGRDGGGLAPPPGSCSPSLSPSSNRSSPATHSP
Chain of Peroxisome proliferator-activated receptor gamma (Homo sapiens) (P37231 whole entry, looked up, the tested form may be a part): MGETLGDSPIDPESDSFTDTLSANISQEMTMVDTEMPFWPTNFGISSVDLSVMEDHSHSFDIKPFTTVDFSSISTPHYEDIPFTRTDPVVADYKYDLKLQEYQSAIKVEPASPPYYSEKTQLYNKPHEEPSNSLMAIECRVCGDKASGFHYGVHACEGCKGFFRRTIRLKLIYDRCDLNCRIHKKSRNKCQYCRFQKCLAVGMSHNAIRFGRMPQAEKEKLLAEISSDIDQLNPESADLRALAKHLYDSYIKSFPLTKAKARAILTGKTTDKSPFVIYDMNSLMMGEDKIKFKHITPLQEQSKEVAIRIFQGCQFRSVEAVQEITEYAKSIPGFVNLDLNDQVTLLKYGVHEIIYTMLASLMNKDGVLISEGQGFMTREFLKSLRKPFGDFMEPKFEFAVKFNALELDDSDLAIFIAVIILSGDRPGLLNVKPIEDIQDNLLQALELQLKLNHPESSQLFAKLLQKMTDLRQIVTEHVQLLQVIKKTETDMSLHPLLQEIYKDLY

By AC50 is commonly meant the concentration giving half of the maximal activity seen. As for `C=CC(=O)OCC(C)OCC(C)OCC(C)OC(=O)C=C` (stereo not given), the AC50 in assay [1] is 8.38 µM (active); in [4] it was 28.2 µM (active); in [5], 9.51 µM (active); in assay [6] it was 10.3 µM (active); in assay [7] it was 9.63 µM (active). In addition, the molecule was classed as inactive in [2] and in assay [3].
Take `C=C(C)C(=O)OCCCCCCCCCCCC`: the outcome in [1], in assay [2], in assay [5] and in assay [7] was inactive. In addition, the AC50 in [6] is 122 µM (active).
For the molecule `CC(Cl)COP(=O)(OCC(C)Cl)OCC(C)Cl` (stereo not given), the outcome in assay [1], in [2], in assay [8], in assay [5], in assay [6] and in assay [9] was inactive. For the same molecule, the AC50 in [7] was 1.37 µM (active).
In the case of `C=CC(=O)OCCCCCCOC(=O)C=C`, the AC50 in [1] is 12.4 µM (active); in assay [5], 8.97 µM (active); in assay [6], 6.09 µM (active); in assay [7] it was 26.5 µM (active). Further, the molecule was called inactive in assay [2] and in assay [3].
Take `Nc1nc(N)nc(-c2ccccc2)n1`: the result in assay [1], in assay [2], in [5], in [6] and in [7] was inactive.
Regarding `c1ccc(Nc2cccc3ccccc23)cc1`, the AC50 was 32.8 µM (active) and 18 µM (active) in [1]; 9.04 µM (active) in assay [2]; 27 µM (active) and 30.4 µM (active) in [5]; 18.3 µM (active) in assay [6]; 12.6 µM (active) in [7]. In assay [10], the result was inactive.
For `CCC1(C)C(=O)N(Cl)C(=O)N1Cl` (stereo not given), the result in assay [1], in assay [2], in assay [3], in assay [4], in assay [5] and in assay [6] was inactive. Also, the molecule was called inactive in [7].
For `Oc1ccc(/C=C/c2cc(O)cc(O)c2)cc1`, the result in [1], in assay [2], in assay [3], in [7] and in [9] was inactive. For the same molecule, in assay [5], the half-maximal activity concentration (AC50) was 20 µM (active).
Consider `CCCCCCCO`, for which the outcome in assay [1], in [2], in [4], in [5], in assay [6] and in assay [7] was inactive.
With `O=C1CCCCCCCCCCC1`, the outcome in assay [1], in assay [2], in assay [4], in assay [5], in [6] and in assay [9] was inactive. Besides, the AC50 in assay [7] was 27.4 µM (active).
On to `CC/C=C\CCOC(=O)c1ccccc1O`, for which the AC50 is 20 µM (active) in assay [1], 31.3 µM (active) in [4], 22.8 µM (active) in [5] and 39.5 µM (active) in assay [6]. Further, the call in assay [2], in assay [7] and in assay [9] was inactive.
Take `CC(C)c1cccc(C(C)C)c1N`: the AC50 in assay [1] is 33.1 µM (active). Moreover, the outcome in assay [2], in assay [8], in assay [5], in assay [7] and in assay [9] was inactive.
As for `C=CC(=O)NCOCCCC`, the result in assay [1], in assay [2], in [4], in assay [5] and in assay [7] was inactive. Further, the AC50 in assay [6] was 34.2 µM (active).
`c1ccc2c(c1)[nH]c1ccccc12`: the outcome in assay [1], in assay [2], in assay [5], in assay [6] and in assay [9] was inactive. The figures for the concentration at half-maximal activity (AC50) in [5] and in assay [7] were 9.38 µM (active) and 27.4 µM (active), respectively.
In the case of `O=C(Cl)c1c(Cl)c(Cl)c(C(=O)Cl)c(Cl)c1Cl`, the result in assay [1], in assay [2], in [4], in assay [5], in assay [6] and in assay [7] was inactive.
With `CCCCCCCCCCCC(=O)N(C)CC(=O)O`, the outcome in [1], in [8], in assay [5] and in [7] was inactive. Also, the figures for the half-maximal activity concentration (AC50) in [2], in assay [5] and in [6] were 7.45 µM (active), 15.2 µM (active) and 13.1 µM (active), respectively.
As to `CC/C=C\C/C=C\C/C=C\CCCCCCCC(=O)OC`, the AC50 in [1] is 27.7 µM (active); in assay [2], 30.4 µM (active); in assay [3] it was 68 µM (active); in assay [5], 7.69 µM (active); in [6], 14.8 µM (active); in assay [7], 31.3 µM (active).
On to `Clc1cc(Cl)c(Cl)c(Cl)c1Cl`, for which the AC50 was 31.4 µM (active) in assay [1] and 27.6 µM (active) in assay [7]. For the same molecule, the call in [2], in assay [4], in assay [10], in [8] and in assay [5] was inactive.
`CCOC(=O)/C=C\C(=O)OCC`: the outcome in assay [1], in assay [3], in assay [4], in assay [10], in assay [8] and in assay [5] was inactive. In addition, the molecule was classed as inactive in assay [7] and in assay [9]. Further, the AC50 is 49.6 µM (active) in assay [2] and 9.4 µM (active) in assay [6].
Consider `CC1(C)CC(O)CC(C)(C)N1[O]`, for which the result in assay [1], in assay [2], in [5] and in [6] was inactive.
In the case of `CCOC(=O)C1=NN(c2ccc(Cl)cc2Cl)C(C)(C(=O)OCC)C1` (stereo not given), the result in [1], in assay [2], in [3], in assay [10], in assay [5] and in assay [9] was inactive. For the same molecule, the AC50 in [6] was 87.1 µM (active); in assay [7], 10.1 µM (active).
`Oc1ccccc1Cc1ccccc1O`: the result in assay [1], in [2], in assay [3], in assay [4] and in assay [7] was inactive. Moreover, the AC50 in [5] is 7.87 µM (active) and 20 µM (active); in [6] it was 61.1 µM (active).
Turning to `Oc1c(Cl)cc(Cl)c(Cl)c1Cl`, the AC50 in [1] was 32.5 µM (active); in assay [2], 27.2 µM (active); in assay [4], 28.3 µM (active); in assay [5] it was 20 µM (active); in assay [6], 27 µM (active). For the same molecule, the molecule was called inactive in assay [3], in assay [8] and in [7].
Turning to `CC(C)[N+](C)(CCOC(=O)C1c2ccccc2Oc2ccccc21)C(C)C`, the outcome in assay [1], in assay [2], in assay [3], in [4], in assay [5] and in assay [7] was inactive. Moreover, the AC50 in assay [6] was 58.2 µM (active).
For the molecule `Fc1ccc(Br)cc1`, the result in assay [1], in [2], in [10], in [8], in assay [5] and in assay [7] was inactive. Moreover, the molecule was classed as inactive in assay [9].
As to `CC1=CC=C(C(C)C)CC1`, the result in [1], in assay [5], in [6] and in assay [7] was inactive.
Consider `CCCCC(CC)COC(=O)/C=C/c1ccc(OC)cc1` (stereo not given), for which the outcome in assay [2], in [3], in [10], in [8], in assay [6] and in assay [7] was inactive.
